Results filed as inconclusive are left out. The source made the active and inactive calls.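 The calls were made as follows, unless noted: active = binding below the plate cutoff, the plate median minus 3 SD, with a reading above zero; inconclusive = below the plate cutoff but reading exactly zero; inactive = the rest.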

A word on the inhibition: it is the change of the read-out against control, counted positive when it falls.

Experiment [1] in a line: yeast TOR pathway RPL19A-GFP modulators, primary screen, cell-based, S. cerevisiae, multiplex flow cytometry (AID 1862; in the data active = percent of DMSO control GFP below about 86%;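 also: lower values mimic rapamycin by blocking the RPL19A rise seen in DMSO cells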). The note with it: S. cerevisiae RPL19A-GFP strain, flow cytometry fluorescence, 3 h; at 10 µM; stronger effect = lower value. A general note: In flow cytometry, cells or beads pass a laser one at a time.
The nature of experiment [2]: modulators of MEP2-GFP levels in yeast, primary screen, S. cerevisiae, multiplex flow cytometry (AID 1867;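 active = GFP response, as percent of the DMSO control, above the screen-wide mean plus 3 SD, about 139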;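 also: median GFP channel fluorescence of barcode-gated MEP2-GFP cells measured by flow cytometry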). The following applies: S. cerevisiae MEP2-GFP strain, 3 h, at 10 µM, stronger effect = higher value, 100% means same as DMSO wells.
Experiment [3] can be described thus: modulators of CIT2-GFP expression in yeast, primary screen, S. cerevisiae, GFP fusion, multiplex flow cytometry (AID 1870;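 active = percent response above a set limit, the screen-wide mean plus 3 SD, cut at about 130% in these data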;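 also: barcoded CIT2-GFP strain pooled with four other GFP strains with rapamycin as positive control; median GFP fluorescence per well over plate mean of DMSO wells so 100% = DMSO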). The note with it: 3 h, at 10 µM, stronger effect = higher value.
Experiment [4] can be described thus: modulators of LAP4-GFP expression in yeast, primary screen, S. cerevisiae, multiplex flow cytometry (AID 1873;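 active = GFP signal, as percent of the solvent control, above the screen mean plus 3 SD, about 149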). The following applies: 3 h, at 10 µM, stronger effect = higher value.
Experiment [5] is described as follows: modulators of AGP1-GFP expression in yeast TOR pathway, primary screen, cell-based, multiplex flow cytometry, S. cerevisiae (AID 1887;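 active = GFP signal above the screen-wide mean plus 3 SD, that is over about 124.5% of the solvent control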;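 also: AGP1-GFP fusion strain of S. cerevisiae within a five-strain barcoded multiplex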). The following applies: 3 h, at 10 µM, stronger effect = higher value.
Experiment [6] in a line: inhibitors of CD8+ T cell-vesicle binding, pilot screen, LFA-1/ICAM-1 modulator project, MLPCN validation set, flow cytometry (AID 2523;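 active = response below a set limit, under 55% cells CD8-positive and vesicle-bound, and CD8 cells' 90th-percentile brightness under 279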;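 as to vesicle binding response: mean PE anti-B7-1 fluorescence of CD8+ cells relative to row control; 100% = QL9-loaded vesicles with DMSO vehicle in the same plate row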). The note with it: 2C mouse CD8+ T cells, at 7 µM, stronger effect = lower value; double positive events: measured here: CD8+/vesicle+ event percentage.
For experiment [7], the target named is Integrin beta-1 (Homo sapiens) + Integrin alpha-4 (Homo sapiens) (UniProt P13612+P05556). Put plainly: inhibition of HUTS-21 binding to VLA-4, pilot screen, VLA-4 allosteric modulator project, U937 cells, HUTS-21 mAb, flow cytometry, validation set (AID 2674;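 active = inhibition above 50%, about 3 SD of the validation set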;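 also: antibody binding induced by the VLA-4 ligand LDV present at three times its Kd; 0% = LDV ligand with antibody and no compound and 100% = antibody without LDV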). The note with it: HUTS-21 LIBS mAb binding, at 6.7 µM, stronger effect = higher value, binding induced by LDV ligand.

Experiment [8] in a line: superoxide lowering in aged yeast cells, pilot screen, validation compound set (AID 2706;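 active = superoxide response below 65% of plate, a cut near 3 SD across the whole screen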;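 also: yeast exposed to compound for one week at 30 degrees C before staining; 100% = mean of all compound wells on the same plate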). The note with it: S. cerevisiae aging, superoxide DHE fluorescence; at 10 µM; stronger effect = lower value.
The target in experiment [9] is Beta-adrenergic receptor kinase 1 (Homo sapiens) (UniProt P25098). In words: GRK2 binders displacing RNA aptamer, biochemical, validation, human GRK2, bead flow cytometry (AID 488806;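 active = aptamer binding inhibition above 30%, about 3 SD of noise from non-fluorescent compounds; inactive = inhibition at or below 30%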). The following applies: bead-bound GRK2, FAM-aptamer displacement, at 10 µM, stronger effect = higher value.
The target in experiment [10] is Beta-2 adrenergic receptor (Homo sapiens) (UniProt P07550). In words: beta2AR agonists driving receptor internalization, pilot screen, cell-based, FAP fluorogen, flow cytometry, validation set (AID 504459;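 active = percent response above 42, roughly 3 SD of non-fluorescent test compounds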;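 also: agonist-driven loss of surface beta2AR via internalization measured by FAP dye flow cytometry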). The note with it: Am2.2-beta2AR cells, FAP surface receptor flow cytometry; at 10 µM; stronger effect = higher value.
The target in experiment [11] is AP-2 complex subunit beta (Homo sapiens) (UniProt P63010). In words: inhibitors of arrestin peptide binding to AP2, pilot screen, biochemical, validation set, GST-AP2 beads, flow cytometry (AID 504541;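 active = inhibition above 54%, about 3 SD of non-fluorescent compounds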;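 also: AP2 carries R879A mutation and is captured from E. coli lysate; bead-bound FITC arrestin peptide fluorescence measuring arrestin peptide binding to AP2; 0% = DMSO wells and 100% = excess unlabeled arrestin peptide control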). The note with it: FITC arrestin peptide, at 10 µM, stronger effect = higher value, AP2 beta2 appendage fragment, R879A mutant.
Experiment [12] can be described thus: yeast V-ATPase proton transport modulators, S. cerevisiae, pHLuorin, HTS validation (AID 504600; in the data active = response above about 15%;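 also: plate controls were DMSO for no effect and reference compound for full effect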). The following applies: S. cerevisiae pHLuorin cytosolic pH, at 10 µM, stronger effect = higher value.
For experiment [13], the system named is anti-desmoglein-3 scFv antibody binding to human DSG3. Put plainly: inhibitors of anti-DSG3 scFv binding to DSG3, pilot screen, biochemical, validation compound set, bead-based, flow cytometry (AID 588368).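 Also: signal is the median channel fluorescence of bead-bound GFP antibody.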 The note with it: Protein G beads, DSG3-Fc, scFv-GFP binding, at 10 µM, stronger effect = lower value.
Experiment [14] in a line: inhibitors of fungal efflux pumps CDR1, CDR2, MDR1, pilot screen, validation compound set, multiplex, phenotypic (AID 588506;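 active = efflux inhibition above 0.42, the validation set average plus 4 SD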;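 also: Nile Red retained in cells so higher fluorescence means more efflux inhibition; 0 = negative control wells and 1 = enniatin B 25 µM full block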). The note with it: S. cerevisiae pump-expressing triplex, Nile Red efflux flow cytometry; at 10 µM; stronger effect = higher value; the pumps come from Candida albicans.
The target of experiment [15] is ATP-binding cassette sub-family B member 6 (Homo sapiens) (UniProt Q9NP58). Put plainly: ABCB6 transporter inhibitors, pilot screen, K562-ABCB6 cells, flow cytometry, validation set (AID 588550;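 active = inhibition above the screen-wide mean plus 3 SD, about 51%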;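 also: 0% = DMSO wells and 100% = benzethonium chloride 70 µM positive control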). The following applies: K562-ABCB6 porphyrin accumulation, 1 h, at 10 µM, stronger effect = higher value.
A short description of experiment [16]: promoters of myeloid differentiation in arrested cells, primary screen, cell-based, GFP/MAC1 double positive, flow cytometry, validation set (AID 588685;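 active = differentiation response of at least 50%, scaled between solvent and reference control, from cells with both markers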;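 also: compound exposure lasts four days before antibody staining and flow analysis; 0% = DMSO wells and 100% = 5 µM fulvestrant positive control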). The note with it: ER-HoxA9 marrow cells, stronger effect = higher value, normalized: vehicle 0, fulvestrant 100.

Chain of Integrin beta-1 (Homo sapiens) + Integrin alpha-4 (Homo sapiens) (P05556 whole entry, looked up): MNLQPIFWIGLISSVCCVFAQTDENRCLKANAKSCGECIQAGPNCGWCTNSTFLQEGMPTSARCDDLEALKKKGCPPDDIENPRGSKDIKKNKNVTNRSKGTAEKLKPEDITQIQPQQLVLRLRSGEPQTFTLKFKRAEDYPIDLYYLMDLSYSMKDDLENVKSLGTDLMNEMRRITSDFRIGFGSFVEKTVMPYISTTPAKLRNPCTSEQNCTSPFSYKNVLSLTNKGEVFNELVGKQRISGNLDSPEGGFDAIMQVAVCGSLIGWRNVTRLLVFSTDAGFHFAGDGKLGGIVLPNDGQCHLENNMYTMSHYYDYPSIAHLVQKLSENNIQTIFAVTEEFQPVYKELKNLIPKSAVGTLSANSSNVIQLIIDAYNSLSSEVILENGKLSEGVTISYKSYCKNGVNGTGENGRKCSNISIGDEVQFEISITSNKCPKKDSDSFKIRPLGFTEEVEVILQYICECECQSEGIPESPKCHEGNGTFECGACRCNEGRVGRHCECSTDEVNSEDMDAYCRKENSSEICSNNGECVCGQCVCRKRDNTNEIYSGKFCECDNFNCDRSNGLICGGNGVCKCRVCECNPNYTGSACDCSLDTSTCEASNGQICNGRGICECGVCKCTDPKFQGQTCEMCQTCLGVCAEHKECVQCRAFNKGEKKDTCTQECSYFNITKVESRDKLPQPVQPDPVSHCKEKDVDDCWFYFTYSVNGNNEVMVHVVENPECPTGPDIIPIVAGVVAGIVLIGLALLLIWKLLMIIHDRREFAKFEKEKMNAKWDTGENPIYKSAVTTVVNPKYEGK
Chain of Integrin beta-1 (Homo sapiens) + Integrin alpha-4 (Homo sapiens) (P13612 whole entry, looked up): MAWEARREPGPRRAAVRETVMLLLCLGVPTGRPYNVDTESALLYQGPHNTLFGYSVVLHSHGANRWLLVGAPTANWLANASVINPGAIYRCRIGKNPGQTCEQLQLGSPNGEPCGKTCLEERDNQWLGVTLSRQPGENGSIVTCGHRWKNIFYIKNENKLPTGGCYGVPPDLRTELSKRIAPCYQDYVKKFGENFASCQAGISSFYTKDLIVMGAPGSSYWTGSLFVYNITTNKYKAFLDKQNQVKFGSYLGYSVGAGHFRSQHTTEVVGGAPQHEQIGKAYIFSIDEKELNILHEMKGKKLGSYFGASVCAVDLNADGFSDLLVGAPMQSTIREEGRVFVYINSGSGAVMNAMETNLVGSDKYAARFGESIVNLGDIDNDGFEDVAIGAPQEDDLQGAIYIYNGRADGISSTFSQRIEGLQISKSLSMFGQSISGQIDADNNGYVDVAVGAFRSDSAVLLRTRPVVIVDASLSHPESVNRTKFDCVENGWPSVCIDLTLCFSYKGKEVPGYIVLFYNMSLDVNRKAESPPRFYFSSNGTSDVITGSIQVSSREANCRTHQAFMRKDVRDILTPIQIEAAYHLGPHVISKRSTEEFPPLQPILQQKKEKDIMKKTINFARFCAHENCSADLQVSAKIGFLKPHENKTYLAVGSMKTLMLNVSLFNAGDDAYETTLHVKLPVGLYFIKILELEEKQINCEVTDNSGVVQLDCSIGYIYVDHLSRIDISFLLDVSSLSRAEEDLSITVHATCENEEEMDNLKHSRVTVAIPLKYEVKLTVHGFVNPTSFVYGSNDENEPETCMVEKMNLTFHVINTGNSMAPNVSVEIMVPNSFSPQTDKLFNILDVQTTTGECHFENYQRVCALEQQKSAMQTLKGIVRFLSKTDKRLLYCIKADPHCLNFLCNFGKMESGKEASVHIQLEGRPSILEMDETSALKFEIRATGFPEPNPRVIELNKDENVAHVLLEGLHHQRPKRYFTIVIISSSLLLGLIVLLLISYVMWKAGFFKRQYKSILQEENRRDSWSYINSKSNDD
Chain of AP-2 complex subunit beta (Homo sapiens) (P63010 whole entry, looked up, the tested form may be a part, one chain of several): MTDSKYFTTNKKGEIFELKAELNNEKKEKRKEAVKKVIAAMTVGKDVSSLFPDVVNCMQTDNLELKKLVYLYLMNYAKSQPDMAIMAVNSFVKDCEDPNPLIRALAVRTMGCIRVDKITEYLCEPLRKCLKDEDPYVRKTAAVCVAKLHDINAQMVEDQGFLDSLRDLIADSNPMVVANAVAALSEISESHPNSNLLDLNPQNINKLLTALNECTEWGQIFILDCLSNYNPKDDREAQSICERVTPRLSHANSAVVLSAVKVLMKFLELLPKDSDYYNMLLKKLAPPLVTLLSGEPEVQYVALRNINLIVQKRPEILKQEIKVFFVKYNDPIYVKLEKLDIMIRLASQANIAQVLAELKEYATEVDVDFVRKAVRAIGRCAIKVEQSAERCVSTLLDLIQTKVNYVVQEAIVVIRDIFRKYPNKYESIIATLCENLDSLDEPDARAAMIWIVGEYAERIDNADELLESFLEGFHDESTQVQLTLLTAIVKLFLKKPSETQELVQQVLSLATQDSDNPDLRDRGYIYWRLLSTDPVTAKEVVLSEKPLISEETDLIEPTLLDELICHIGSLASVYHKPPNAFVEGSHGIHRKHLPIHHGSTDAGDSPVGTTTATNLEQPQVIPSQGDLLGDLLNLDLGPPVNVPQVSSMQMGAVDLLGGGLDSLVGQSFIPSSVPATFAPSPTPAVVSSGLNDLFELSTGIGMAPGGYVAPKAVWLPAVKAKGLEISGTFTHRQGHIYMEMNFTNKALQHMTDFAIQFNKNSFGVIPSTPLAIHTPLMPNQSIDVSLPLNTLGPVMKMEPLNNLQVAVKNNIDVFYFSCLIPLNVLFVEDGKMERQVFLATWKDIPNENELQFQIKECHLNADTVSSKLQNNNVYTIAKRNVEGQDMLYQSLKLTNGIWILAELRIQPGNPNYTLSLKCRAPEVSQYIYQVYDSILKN
Chain of ATP-binding cassette sub-family B member 6 (Homo sapiens) (Q9NP58 whole entry, looked up): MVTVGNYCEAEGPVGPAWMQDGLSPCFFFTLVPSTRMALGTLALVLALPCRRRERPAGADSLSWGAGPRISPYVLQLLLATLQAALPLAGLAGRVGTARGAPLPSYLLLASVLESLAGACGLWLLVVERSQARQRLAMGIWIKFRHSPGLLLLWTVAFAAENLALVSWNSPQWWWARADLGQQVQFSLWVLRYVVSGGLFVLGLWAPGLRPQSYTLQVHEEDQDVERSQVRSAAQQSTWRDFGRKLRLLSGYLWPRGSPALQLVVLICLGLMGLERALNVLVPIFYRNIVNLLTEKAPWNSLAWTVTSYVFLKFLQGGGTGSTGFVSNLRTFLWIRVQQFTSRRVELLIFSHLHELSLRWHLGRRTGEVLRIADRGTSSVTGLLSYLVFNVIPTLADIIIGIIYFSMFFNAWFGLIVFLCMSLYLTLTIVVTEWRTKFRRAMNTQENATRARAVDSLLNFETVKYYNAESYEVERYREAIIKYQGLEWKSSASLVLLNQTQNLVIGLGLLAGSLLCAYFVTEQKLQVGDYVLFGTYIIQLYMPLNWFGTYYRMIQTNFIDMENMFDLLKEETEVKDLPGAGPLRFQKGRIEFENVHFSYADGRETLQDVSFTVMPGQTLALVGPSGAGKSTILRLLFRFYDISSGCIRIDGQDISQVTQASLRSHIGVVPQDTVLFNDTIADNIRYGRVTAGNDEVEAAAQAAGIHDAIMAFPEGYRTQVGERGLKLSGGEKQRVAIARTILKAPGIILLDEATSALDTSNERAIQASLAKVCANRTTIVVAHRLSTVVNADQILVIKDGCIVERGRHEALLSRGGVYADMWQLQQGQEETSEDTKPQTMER
Chain of Beta-adrenergic receptor kinase 1 (Homo sapiens) (P25098 whole entry, looked up): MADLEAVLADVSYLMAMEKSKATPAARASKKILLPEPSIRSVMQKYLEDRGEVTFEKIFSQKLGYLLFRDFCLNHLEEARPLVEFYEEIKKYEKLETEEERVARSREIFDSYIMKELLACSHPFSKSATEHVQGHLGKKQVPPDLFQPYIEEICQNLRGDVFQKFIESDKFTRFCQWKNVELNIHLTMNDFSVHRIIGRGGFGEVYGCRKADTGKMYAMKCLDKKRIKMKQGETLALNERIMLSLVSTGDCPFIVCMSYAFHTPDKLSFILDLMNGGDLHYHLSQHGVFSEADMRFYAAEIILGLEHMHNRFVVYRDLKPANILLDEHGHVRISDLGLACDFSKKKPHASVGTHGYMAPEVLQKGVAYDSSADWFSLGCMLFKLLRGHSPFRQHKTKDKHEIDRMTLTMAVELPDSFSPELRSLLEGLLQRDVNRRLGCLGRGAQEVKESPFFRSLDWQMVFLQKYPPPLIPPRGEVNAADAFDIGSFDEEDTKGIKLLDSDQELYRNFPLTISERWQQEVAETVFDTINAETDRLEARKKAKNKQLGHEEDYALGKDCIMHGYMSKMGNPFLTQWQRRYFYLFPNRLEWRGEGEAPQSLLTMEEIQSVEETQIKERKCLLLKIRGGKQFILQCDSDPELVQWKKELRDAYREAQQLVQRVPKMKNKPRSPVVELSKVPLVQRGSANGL
Chain of Beta-2 adrenergic receptor (Homo sapiens) (P07550 whole entry, looked up): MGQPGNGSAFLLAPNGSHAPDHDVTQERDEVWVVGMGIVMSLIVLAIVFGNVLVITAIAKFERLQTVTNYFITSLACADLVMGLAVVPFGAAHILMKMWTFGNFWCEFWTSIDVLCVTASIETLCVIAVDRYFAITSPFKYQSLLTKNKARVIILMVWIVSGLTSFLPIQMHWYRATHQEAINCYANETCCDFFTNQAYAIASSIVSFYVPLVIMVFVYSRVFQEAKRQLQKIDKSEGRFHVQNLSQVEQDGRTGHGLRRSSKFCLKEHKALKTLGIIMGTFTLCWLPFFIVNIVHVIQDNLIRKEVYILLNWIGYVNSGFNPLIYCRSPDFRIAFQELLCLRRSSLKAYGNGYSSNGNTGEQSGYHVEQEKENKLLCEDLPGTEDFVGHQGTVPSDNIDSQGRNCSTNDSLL

Regarding `OCC1CCN(Cc2cn(Cc3ccccc3)nc2-c2cc3ccccc3o2)CC1`, the percent of DMSO control GFP in experiment [1] was 106% (inactive). Further, the GFP response vs DMSO was 97.2% (inactive) in experiment [2] and 79.5% (inactive) in [4]. In addition, the percent response of DMSO control in experiment [3] was 97.8% (inactive). For the same compound, the GFP response, % of DMSO in [5] is 102% (inactive). For the same compound, the double positive events in [6] amounted to 60.9%. Also, in experiment [6], the vesicle binding response is 203% (inactive). In addition, the inhibition in [7] is 18.2% (inactive); in experiment [11] it was 5.6% (inactive); in experiment [15], 20% (inactive). The superoxide response (% of plate) in [8] is 99.1% (inactive). Further, in [9], the aptamer binding inhibition is -3% (inactive). The values for the response in experiment [10] and in experiment [12] were 21% (inactive) and -6.29% (inactive), respectively. Moreover, the binding (% of control) in [13] is 98.5% (inactive). Moreover, the efflux inhibition (fraction of control) in [14] is 0.52 (active). Moreover, the differentiation response in [16] is 10% (inactive).
With `CC(C)N(Cc1nccn1C)C(=O)CC1C(=O)NCCN1Cc1ccccc1C(F)(F)F` (stereo not given), the percent of DMSO control GFP in [1] is 102% (inactive). The figures for the GFP response vs DMSO in experiment [2] and in experiment [4] were 98.7% (inactive) and 97% (inactive), respectively. Besides, the percent response of DMSO control in [3] was 102% (inactive). Further, the GFP response, % of DMSO in [5] is 103% (inactive). Further, the double positive events in experiment [6] stood at 71.7%. Moreover, the vesicle binding response in experiment [6] is 182% (inactive). For the same compound, the inhibition is 4.27% (inactive) in experiment [7], -0.01% (inactive) in experiment [11] and 6% (inactive) in [15]. In addition, the superoxide response (% of plate) in experiment [8] is 82.9% (inactive). For the same compound, in experiment [9], the aptamer binding inhibition is -2% (inactive). Further, the response was 2.35% (inactive) in [10] and -1.67% (inactive) in [12]. The binding (% of control) in experiment [13] was 102% (inactive). In addition, in experiment [14], the efflux inhibition (fraction of control) was -0.5 (inactive). The differentiation response in experiment [16] is -0.18% (inactive).
`CC(C(=O)O)c1ccc(-c2ccccc2)c(F)c1` (stereo not given): the percent of DMSO control GFP in experiment [1] was 94.8% (inactive). Moreover, the GFP response vs DMSO in [2] was 104% (inactive); in experiment [4], 128% (inactive). The percent response of DMSO control in experiment [3] was 76.8% (inactive). Further, the GFP response, % of DMSO in experiment [5] is 84.8% (inactive). In addition, the double positive events in experiment [6] was 66.4%. In experiment [6], the vesicle binding response is 1320% (inactive). Also, the inhibition is 1.62% (inactive) in [7], -9.46% (inactive) in experiment [11] and 1% (inactive) in experiment [15]. For the same compound, the superoxide response (% of plate) in [8] was 106% (inactive). In addition, the aptamer binding inhibition in experiment [9] is -1% (inactive). The response in experiment [10] is -7.02% (inactive); in experiment [12] it was -1.04% (inactive). For the same compound, in experiment [13], the binding (% of control) was 103% (inactive). For the same compound, the efflux inhibition (fraction of control) in experiment [14] is 0.05 (inactive). For the same compound, the differentiation response in [16] was 0.24% (inactive).
For the compound `CCCc1cc(C(N)=S)ccn1`, the percent of DMSO control GFP in experiment [1] was 96.9% (inactive). For the same compound, the figures for the GFP response vs DMSO in [2] and in [4] were 99.6% (inactive) and 91.4% (inactive), respectively. In addition, the percent response of DMSO control in [3] was 101% (inactive). Moreover, the GFP response, % of DMSO in experiment [5] was 93.1% (inactive). In addition, in experiment [6], the double positive events stood at 60.4%. Further, the vesicle binding response in [6] was 190% (inactive). Moreover, the inhibition in experiment [7] is 0.94% (inactive); in [11] it was 7.42% (inactive); in experiment [15], -25% (inactive). The superoxide response (% of plate) in experiment [8] was 97% (inactive). In addition, in experiment [9], the aptamer binding inhibition is 2% (inactive). Moreover, the response in experiment [10] is -5.23% (inactive); in [12], -1.93% (inactive). Further, the binding (% of control) in [13] was 97.6% (inactive). For the same compound, the efflux inhibition (fraction of control) in experiment [14] is -0.28 (inactive). Moreover, the differentiation response in experiment [16] was -18.4% (inactive).
`Cc1ccc2c(ccc(=S)n2C)c1`: the percent of DMSO control GFP in [1] was 103% (inactive). Besides, the values for the GFP response vs DMSO in [2] and in [4] were 97.2% (inactive) and 93.3% (inactive), respectively. The percent response of DMSO control in [3] is 115% (inactive). The GFP response, % of DMSO in [5] was 102% (inactive). In experiment [6], this compound came in with a double positive events of 54.1%. The vesicle binding response in experiment [6] is 44.4% (active). Also, the results for the inhibition in experiment [7], in [11] and in experiment [15] were 7.85% (inactive), -3.91% (inactive) and 19% (inactive), respectively. The superoxide response (% of plate) in experiment [8] is 87.8% (inactive). Besides, the aptamer binding inhibition in [9] was 4% (inactive). Further, the response in experiment [10] is -14% (inactive); in experiment [12], 0.7% (inactive). For the same compound, the binding (% of control) in [13] was 97.7% (inactive). Also, the efflux inhibition (fraction of control) in experiment [14] was -0.01 (inactive). Further, in experiment [16], the differentiation response was 1.22% (inactive).

Source of the values: PubChem BioAssay.
